Assay outcomes as filed in PubChem BioAssay.
Most compounds without a hit are left out; they make up all but 13% or so of the library.
CHOP inhibitor: inhibitors of CHOP promoter induction, primary screen, cell-based, unfolded protein response, luciferase reporter | CHO-K1 CHOP-promoter luciferase, tunicamycin-induced, 15-18 h | inhibition, % at 10 µM | 220,000 tested, 3.8% active;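 active means compounds that reduced the stress-induced luciferase reporter signal by more than about 70% of percent inhibition, limit read from the data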;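 further: 0% = tunicamycin plus vehicle and 100% = wells without tunicamycin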
L major viab: Leishmania major promastigote growth inhibition, primary screen; Leishmania major promastigotes, resazurin fluorescence viability; inhibition, % at 10 µM; 200,000 tested, 9% active; AID 1063, 2008; in the data active means inhibition above about 50%;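 further: promastigotes grown with compound for 44 hours at 28 °C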
RAM inhibit: inhibitors of the yeast RAM network, primary screen, dse1pr::URA3 reporter, 5-FOA selection | AID 868, 2007 | 190,000 tested, 1.8% active | S. cerevisiae dse1pr::URA3 reporter, 5-FOA growth OD615, 2 d; analog-sensitive cbk1-as2 kinase mutant strain | inhibition, % at 50 µM;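 active means inhibition above a set limit, 3 SD over mean compound inhibition, cut at about 8.4% in these data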;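 further: 0% = DMSO-only wells with no growth and 100% = 10 µM 1-NA-PP1 full growth; inhibition rescues growth on 5-FOA so higher OD means more RAM inhibition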
WT yeast gro inh: growth inhibition of WT strain, primary screen, mitochondrial fusion inhibitor project, WT and mutant strains, chemical genetic; AID 1362, 2008; mitochondrial fusion phenotypic screen; inhibition, % at 10 µM; 190,000 tested, 2.1% active; in the data active means inhibition above about 58%; tested in S. cerevisiae
RAM efflux-def: 5-FOA growth of efflux-deficient control yeast, dose response, counter-screen for RAM network inhibitor project, S. cerevisiae, OD615; shares compounds with RAM inhibit; S. cerevisiae efflux-deficient reporter strain, 5-FOA growth OD615, 2 days; max inhibition, %; 1,200 tested, under 10 active; AID 1305, 2008; call rule not given here;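 further: plate controls were vehicle for no effect and reference inhibitor for full effect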
Active calls of the source: *; / = no result given.

SMILES | CHOP inhibitor | L major viab | RAM inhibit | WT yeast gro inh | RAM efflux-def
COc1ccc(C(=O)NC(=S)NCc2ccccc2)cc1 | 18.9 | -7.0 | 1.8 | 6.2 | /
CCOc1ccc(NC(=O)CSc2nc3ccccc3c(=O)n2CCCC(=O)NCCCN2CCCC2=O)cc1 | -7.2 | -8.2 | 0.8 | -3.9 | /
CN(CCC#N)C(=O)COC(=O)c1cc(Cl)cc(Cl)c1N | 28.9 | 7.0 | 0.5 | -5.7 | /
CCN(CC)C(=O)C(=O)Nc1ccc(OC)c(Cl)c1 | -7.8 | -6.8 | 0.5 | -18.4 | /
COc1ccc(OC)c(NC(=O)C(Sc2ccccc2)c2ccccc2)c1 (stereo unspecified) | 11.6 | 2.2 | 13.7* | 36.1 | 3.8
CCOC(=O)c1cc(C)sc1NC(=S)Nc1ccccc1 | 33.5 | -6.2 | 6.2 | 36.0 | /
Cc1noc(NS(=O)(=O)c2ccc(N/C=C\C(=O)c3cccs3)cc2)c1C | -5.8 | -6.3 | 12.0* | 6.2 | 6.3
CCn1cc(C(C)NC(=O)Nc2ccc3c(c2)OCO3)c(C)n1 (stereo unspecified) | -8.4 | -1.6 | 1.3 | -3.6 | /
O=C(COC(=O)CCCNC(=O)c1ccc(Cl)cc1)Nc1cc(Cl)c(Cl)cc1Cl | -13.1 | 6.2 | 42.1* | -2.5 | 1.6
CCN1C(=O)N[C@@H](c2cccs2)C(C(C)=O)=C1C | -3.5 | / | / | / | /
CCCCCCNC(=O)c1cc(-c2ccco2)nc2ccccc12 | 31.9 | -0.3 | 13.3* | 10.7 | 2.5
COc1ccc2[nH]c(=O)c(CN(Cc3nnnn3Cc3ccco3)C3CCCCC3)cc2c1 | 2.8 | 28.2 | 0.4 | 0.0 | /
Cc1ccccc1OCCNc1cc(N2CCCCC2)ccc1[N+](=O)[O-] | 63.3 | 5.0 | 14.2* | 15.2 | 4.6
CCN(CC)CCCC(C)NC(=O)c1cccc(S(=O)(=O)N2CCc3ccccc32)c1 (stereo unspecified) | -0.3 | 48.3 | -0.1 | 6.2 | /
O=C(CN1CCN(S(=O)(=O)c2ccc(F)cc2)CC1)Nc1ccc(Cl)c(C(F)(F)F)c1 | 65.2 | 9.9 | 0.0 | 6.8 | /
Cc1cc(Cl)ccc1OCC(=O)N/N=C1\CCCc2ccccc21 | 14.2 | -0.6 | 15.0* | 13.1 | 3.0
c1nc2n(n1)C1=C(CCCC1)C1(CCCCC1)N2 | 19.4 | 30.6 | 1.2 | 6.4 | /
Cc1c(Cl)cccc1NC(=O)CSc1nnc(CCNC(=O)OC(C)(C)C)o1 | 23.7 | -4.2 | 0.1 | -5.4 | /
Cc1ccc(CNC(=O)CNC(=S)N(Cc2ccccc2)Cc2ccccc2F)cc1 | 48.4 | 16.0 | 11.5* | 73.8* | 4.4
CCNC(=S)N1CCN(c2cccc(C(F)(F)F)c2)CC1 | -0.9 | 36.3 | -0.8 | 27.0 | /
C=CCSc1nc2ccccc2c2nc(-c3ccccc3)nn12 | -13.7 | -3.8 | 13.0* | 2.5 | 2.5
CC(C)(C)CC(=O)NC(=S)NCc1ccccc1 | -15.8 | 10.4 | -0.2 | 9.6 | /
CCOC(=O)C(C)Sc1nc(-c2cccs2)ccc1C#N (stereo unspecified) | 41.2 | 10.5 | 12.9* | 4.5 | 2.0
Nc1[nH][nH]c(=O)c1N=Nc1cccc(Cl)c1 | -13.0 | -8.8 | 1.0 | -7.6 | /
O=C(Nc1ccc(N2CCCC2)cc1)c1ccc([N+](=O)[O-])cc1Cl | 1.7 | -5.0 | 4.6 | 7.9 | /
SMILES | CHOP inhibitor | L major viab | RAM inhibit | WT yeast gro inh | RAM efflux-def
Cc1ccc(C)c(NC(=O)c2sc(Cl)nc2-c2ccccc2)c1 | -17.5 | 25.9 | 15.3* | 20.4 | 1.5
CCCCN(CC(=O)Nc1c(C)cccc1CC)C(=O)SCC | 32.3 | 0.0 | 0.8 | -1.1 | /
Cc1cc(SCC(=O)OCC(=O)NCC2CCCO2)c(C)cc1Br (stereo unspecified) | 20.6 | -7.8 | -0.7 | 3.0 | /
Cc1ccccc1NC(=S)NCCC(c1ccccc1)c1ccccc1 | -6.6 | 29.7 | 12.3* | 78.8* | 3.3
CN(C)S(=O)(=O)c1cc(NC(=O)COC(=O)Cc2ccc(Br)cc2)ccc1Cl | 16.1 | -0.2 | 11.8* | 12.9 | 1.3
Cc1ccc(S(=O)(=O)N2CCC(=O)N(C(COCc3ccc(C(F)(F)F)cc3)C(C)C)CC2)cc1 (stereo unspecified) | 40.3 | 9.8 | 11.9* | 33.0 | 1.5
COC(=O)c1ccccc1NC(=O)c1ccc(COc2ccc3c(c2)CCC3)cc1 | 30.4 | -1.6 | 13.7* | -15.2 | 4.9
CCCC1S/C(=N/N=C/c2ccc(C)cc2)N(Cc2ccc(OC)cc2)C1=O (stereo unspecified) | 48.1 | -2.5 | 12.2* | 4.6 | 4.9
C=CCN(c1ccc(C(=O)Nc2ccc(C)cc2)cc1)S(C)(=O)=O | -0.8 | 2.9 | 3.4 | -2.5 | /
Cc1ccc(C(=O)CC(=O)c2ccc(C(C)(C)C)cc2)cc1 | -7.2 | -3.7 | 20.1* | -1.2 | 8.1
CC(Oc1ccc(-c2ccccc2)c(F)c1)c1ccn(S(=O)(=O)c2ccc(Br)cc2)n1 (stereo unspecified) | 34.2 | -0.7 | 11.8* | 14.8 | 2.6
C=CCN(CC=C)S(=O)(=O)c1ccc(NC(=S)NC(=O)c2ccc(-c3ccccc3)cc2)cc1 | 51.3 | 22.0 | 17.1* | -7.8 | 4.2
O=C(Nc1ccccc1-c1nnc(SCc2ccccc2)o1)c1ccccc1 | 1.4 | -4.3 | 19.1* | -1.1 | 4.4
O=C(c1ccc(Cl)c(S(=O)(=O)N2CCCC2)c1)N1CCN(c2ncccn2)CC1 | 2.3 | -1.9 | 0.4 | -3.5 | /
Cn1c(=O)c(/C=C/c2ccc(F)cc2)nc2ccccc21 | -7.2 | -2.7 | 14.3* | 29.5 | 4.6
CN(C)c1ccc(N=Nc2ccccc2C(=O)OCC(=O)Nc2ccccc2C(F)(F)F)cc1 | 17.2 | 4.5 | 20.5* | 43.6 | 4.6
S=C(NCCC(c1ccccc1)c1ccccc1)Nc1cccc(Cl)c1 | 93.9* | 59.2* | 14.5* | 80.2* | 4.8
N#CCCCSc1nnc(-c2ccc(Cl)cc2)n1-c1ccccc1 | 13.8 | 9.5 | 15.4* | -0.7 | 1.5
CC(=O)c1c(C)[nH]c(C(=O)CSc2nnc(-c3ccccc3)o2)c1C | 37.2 | -5.9 | 1.6 | -6.8 | /
COc1ccc(CCNC(=O)c2n[nH]c3ccccc23)cc1 | -18.8 | -1.9 | 2.0 | 2.4 | /
COc1cccc(C(=O)NN2c3ccccc3CCc3ccccc32)c1 | 92.0* | 7.5 | 12.9* | -7.4 | 2.0
COc1ccc(Br)c(C(=O)Nc2ccc(F)cc2)c1 | 23.6 | / | / | / | /
O=C(CN(Cc1cccs1)C(=O)CSc1nnc(COc2ccccc2)o1)NC1CCCC1 | 9.0 | 14.4 | 16.7* | 12.0 | 1.5
O=C(C1CC1)N1CCc2cc(S(=O)(=O)NCCC3=CCCCC3)ccc21 | 30.1 | -0.3 | 11.4* | 11.2 | 1.5
C=CCN(CC=C)S(=O)(=O)c1ccc(NC(=S)NC(=O)Cc2ccc(OC)cc2)cc1 | 62.2 | 61.5* | 18.9* | 25.0 | 4.5
O=C(CSc1ncn[nH]1)N1N=C2/C(=C/c3ccccc3)CCCC2C1c1ccccc1 (stereo unspecified) | 20.8 | 6.3 | 1.7 | 10.3 | /
Cc1ccc(S(=O)(=O)N2CCC(=O)N(C(COCc3ccc(Cl)c(Cl)c3)Cc3ccccc3)CC2)cc1 (stereo unspecified) | 25.2 | 14.9 | 11.5* | 17.1 | 3.2
